Results filed as inconclusive are left out. Entries that show only a call come without a potency. Values without a mark were called inactive. Calls of active or inactive are those of the source. The call rests on the fitted dose curve; in most records, active means well fitted inhibition curve with a large enough effect; inconclusive means small, poorly fitted or top-dose-only effect; inactive means no such curve, though single readings can be large or run the other way.

In this assay the target is Rap guanine nucleotide exchange factor 3 (Homo sapiens) (UniProt O95398). Put plainly: Counterscreen qHTS for antagonist of cAMP-regulated guanine nucleotide exchange factor 3 (EPAC1) (AID 1645888).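 Further: fluorescence loss as bound BODIPY-GDP is released from Rap1B.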 Conditions: Rap1B-BODIPY-GDP nucleotide exchange, fluorescence; series mostly up to 154 µM. In short, it runs like this: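 Rap1B–BODIPY-GDP (250 nM) with 50 uM GDP; compounds pin-transferred to 9.74 nM–152 uM final (activator) or from 7.32 nM upwards (inhibitor). Fluorescence Ex/Em 480/540 nm read at 5 and 30 min, then after adding cAMP or buffer, at room temperature.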
Chain of Rap guanine nucleotide exchange factor 3 (Homo sapiens) (O95398 whole entry, looked up): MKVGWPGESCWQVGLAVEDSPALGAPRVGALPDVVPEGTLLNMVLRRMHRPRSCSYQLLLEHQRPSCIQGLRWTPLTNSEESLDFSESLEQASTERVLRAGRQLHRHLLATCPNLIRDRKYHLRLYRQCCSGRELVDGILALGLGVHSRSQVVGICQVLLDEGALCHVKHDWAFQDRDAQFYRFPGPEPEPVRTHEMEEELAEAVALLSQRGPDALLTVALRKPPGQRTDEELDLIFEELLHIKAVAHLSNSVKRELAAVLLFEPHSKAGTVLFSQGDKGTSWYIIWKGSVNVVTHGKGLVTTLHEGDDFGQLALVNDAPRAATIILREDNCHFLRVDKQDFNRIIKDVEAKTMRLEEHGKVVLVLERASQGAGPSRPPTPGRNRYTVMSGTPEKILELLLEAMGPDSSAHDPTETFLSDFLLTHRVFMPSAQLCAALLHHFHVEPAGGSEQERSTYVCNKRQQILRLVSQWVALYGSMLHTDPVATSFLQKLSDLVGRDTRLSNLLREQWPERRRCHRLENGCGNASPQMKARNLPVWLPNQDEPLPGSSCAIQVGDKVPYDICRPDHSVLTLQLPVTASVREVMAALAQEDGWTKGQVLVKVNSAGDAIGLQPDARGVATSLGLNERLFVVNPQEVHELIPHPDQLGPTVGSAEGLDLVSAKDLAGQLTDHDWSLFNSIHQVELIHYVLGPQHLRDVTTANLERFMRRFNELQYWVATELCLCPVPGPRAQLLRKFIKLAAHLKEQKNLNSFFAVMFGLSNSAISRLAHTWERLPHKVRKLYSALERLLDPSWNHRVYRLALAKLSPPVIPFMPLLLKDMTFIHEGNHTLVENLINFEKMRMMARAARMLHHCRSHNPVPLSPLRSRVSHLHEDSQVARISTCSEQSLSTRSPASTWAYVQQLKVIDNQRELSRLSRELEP
Consider `COc1ccc(-c2nn3c(-c4cccc(C)c4)nnc3s2)cc1OC`, for which the Potency result was “inactive”.

Turning to `Cc1ccccc1C(=O)Nc1ccccc1N1CCCCC1`, the Potency entry is “inactive”.

On to `CN(CC(=O)Nc1ccc(F)cc1)C(=O)c1cc(-c2ccco2)nc2ccccc12`, for which the Potency entry is “inactive”.

In the case of `Clc1cccc(-c2nc3ccc(Cl)cn3c2Cc2ccsc2)c1`, the Potency result is “inactive”.

Consider `Cc1ccc(SCc2cc(=O)c3c(=O)n(-c4ccccc4)[nH]c3[nH]2)cc1`, for which the Potency result was “inactive”.

Regarding `CCCCC1CC2=C(C(=O)OC(C)(C)O2)C(c2ccc(Cl)cc2)O1` (stereo not given), the Potency entry was “inactive”.

Take `Cc1ccc(CN(Cc2ccco2)C(=O)c2ccccc2Br)o1`: the Potency result is “inactive”.

Regarding `Cc1oc2ccc(O)c(CN3CCCCC3)c2c1C(=O)Nc1cccc(C(F)(F)F)c1`, the Potency result is “inactive”.

Turning to `COc1cc(NC(=O)c2ccccc2NS(=O)(=O)c2ccc(Cl)s2)cc(OC)c1`, the Potency result is “inactive”.

In the case of `C#Cc1ccc([C@@H]2C=C(C(=O)NCc3ccccc3)O[C@H](OCC)[C@H]2CCCO)cc1`, the Potency result was “inactive”.

For `Cc1nc2c(OCc3ccc(C(F)(F)F)cc3)cccn2c1N(C)Cc1cccs1`, the Potency entry is “inactive”.

For the molecule `C=Cc1ccc(CC2(C)C(=O)Nc3ccc(Cl)cc32)cc1` (stereo not given), the activity change, negative = inhibition was -14.8% [at 30.8 µM].

On to `COc1cc(/C=N/NS(=O)(=O)c2ccc3ccccc3c2)ccc1OCc1ccc(C(=O)O)cc1`, for which the Potency result is “inactive”.

Turning to `COc1ccc(-c2nc3ccccc3nc2-c2ccccc2)cc1`, the Potency entry is “inactive”.

For the molecule `O=C(NC1CC1)C1CCN(S(=O)(=O)c2cc([N+](=O)[O-])ccc2Cl)CC1`, the Potency result was “inactive”.

As for `CCOC(=O)C1=C(C)NC(C)=C(C(=O)OCC)C1C(=O)OCC(=O)NCc1ccc(F)cc1`, the Potency entry is “inactive”.

As to `CC(=O)NC(C)(c1ccccc1)c1nc(-c2cc(F)cc(F)c2)cs1` (stereo not given), the Potency result is “inactive”.

For the molecule `C[n+]1cccc2c(Br)ccc([O-])c21`, the Potency result is “inactive”.

As to `CCOC(=O)c1c(C)[nH]c(C(=O)C(C)OC(=O)c2ccc(NC(=O)CC#N)cc2)c1C` (stereo not given), the Potency entry is “inactive”.

On to `CC(=O)NC(c1ccccc1)c1c(O)ccc2ccccc12` (stereo not given), for which the activity change, negative = inhibition was -4.37% [at 30.8 µM].

Turning to `Cc1cccc(NC(=O)CNC(=O)CCc2nc3sc4c(c3c(=O)[nH]2)CCCC4)c1C`, the Potency result is “inactive”.

For the molecule `CCCCn1nnnc1C(c1cc2ccccc2o1)N1CCN(c2ncccc2C#N)CC1` (stereo not given), the activity change, negative = inhibition was -7.87% [at 30.8 µM].

For `O=c1cc(CN2CCN(S(=O)(=O)c3cccc(Cl)c3)CC2)c2ccc(O)cc2o1`, the Potency entry is “inactive”.

Turning to `CCOC(=O)c1ccc(NC(=O)c2c(N)n(Cc3ccccc3)c(=O)[nH]c2=O)cc1`, the Potency entry is “inactive”.

In the case of `CCOc1ccccc1NC(=O)C1COc2ccccc2O1` (stereo not given), the Potency result was “inactive”.

For the origin of these results see PubChem BioAssay (NCATS).
